Most compounds without a hit are left out; they make up all but 18% or so of the library.
DT40 TDP1 no CPT: qHTS for Inhibitors of human tyrosyl-DNA phosphodiesterase 1 (TDP1): qHTS in cells in absence of CPT. Potency, µM (doses to about 46.2 µM), without a hit: at the top dose activity change, negative = growth inhibition, usual class: inhibitors. 420,000 compounds, 15% hits. AID 686978, 2013. DT40 Tdp1-/- hTDP1 cells, no CPT, ATP luminescence, 48 h; further: potency means the concentration at half of the fitted maximal effect; nearly all actives have a fitted effect of over 55% in size
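Growth of hTDP1-complemented DT40 Tdp1-knockout cells is measured by ATP luminescence after at least 48 hr compound exposure at 37 °C, with DMSO substituting for the 20 nM CPT used in the parallel screen.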
TDP1 cell CPT: qHTS for Inhibitors of human tyrosyl-DNA phosphodiesterase 1 (TDP1): qHTS in cells in presence of CPT | chicken DT40 Tdp1-/-;hTDP1 cells + 20 nM CPT, ATP luminescence, 48 h | AID 686979, 2013 | Potency, µM (highest dose often 46.2 µM), inactives show at the highest dose activity change, negative = growth inhibition, most hits filed as inhibitors | 420,000 compounds, 12% hits; further: potency means the concentration at half of the fitted maximal effect; nearly all actives have a fitted effect of over 55% in size
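Chicken DT40 Tdp1-/- cells stably complemented with human TDP1 were seeded at 400 cells/well in medium containing 20 nM camptothecin, exposed to pin-transferred compounds, and grown at 37 °C for at least 48 hr. Viability was read as ATP luminescence.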
TDP1 block: qHTS Assay for Inhibitors of Tyrosyl-DNA Phosphodiesterase (TDP1); 350,000 compounds, 0.28% hits; Potency, µM (doses to about 130 µM), without a hit: top-dose activity change, negative = inhibition, actives largely listed as inhibitors; recombinant TDP1, AlphaScreen DNA substrate cleavage; Tyrosyl-DNA phosphodiesterase 1 (Homo sapiens), Q9NUW8; AID 485290, 2010; further: potency means the concentration at half of the fitted maximal effect; nearly all actives have a fitted effect of over 40% in size
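Enzyme-compound mixtures sat 15 min at room temperature, followed by a 5 min reaction with 15 nM final substrate and 10 min with AlphaScreen beads. Recombinant human Tdp1 was used at 1 nM final.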
IL-1B inflam inh: qHTS for Inhibitors of Inflammasome Signaling: IL-1-beta AlphaLISA Primary Screen | THP-1 LPS/ATP IL-1B secretion, AlphaLISA, 16 h; hits give low values | activity change, % at 57.5 µM | 360,000 compounds, 4.7% hits | AID 743279, 2014; in the data active means activity change below about -50%; inconclusive means mostly about -30% to -49%
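Secreted IL-1B measured by AlphaLISA bead assay after 16 h compound exposure of THP-1 cells; compounds (final up to 57.5 uM) added 1 h before LPS (250 ng/mL) and ATP (1.25 mM) stimulation; lower signal means less secretion.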
Six1-Eya2 inh: qHTS Assay for Inhibitors of the Six1/Eya2 Interaction | AlphaScreen GST-Six1/His-Eya2 binding, biochemical; hits give low values | 360,000 compounds, 0.56% hits | Homeobox protein SIX1 (Homo sapiens) + Protein phosphatase EYA2 (Homo sapiens), … | AID 651725, 2012 | activity change, % (no concentration beside the values); in the data active means activity change below about -65%; inconclusive means mostly about -30% to -63%
Target sequence (O00167 whole entry, looked up): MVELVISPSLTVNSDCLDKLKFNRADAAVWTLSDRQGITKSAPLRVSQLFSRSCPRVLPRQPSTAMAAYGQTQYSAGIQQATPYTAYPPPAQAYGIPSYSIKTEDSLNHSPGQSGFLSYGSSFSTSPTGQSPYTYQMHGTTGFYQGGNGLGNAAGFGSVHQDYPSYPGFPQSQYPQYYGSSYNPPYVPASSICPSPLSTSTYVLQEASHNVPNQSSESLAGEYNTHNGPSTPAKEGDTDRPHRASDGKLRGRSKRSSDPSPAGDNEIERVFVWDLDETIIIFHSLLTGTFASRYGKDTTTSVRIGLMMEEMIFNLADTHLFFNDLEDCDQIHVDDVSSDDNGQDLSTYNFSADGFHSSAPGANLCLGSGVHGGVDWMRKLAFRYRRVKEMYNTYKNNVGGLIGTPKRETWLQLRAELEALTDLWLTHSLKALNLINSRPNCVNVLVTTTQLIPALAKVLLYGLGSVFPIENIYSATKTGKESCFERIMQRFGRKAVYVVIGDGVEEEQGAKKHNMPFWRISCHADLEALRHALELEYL
Target sequence (Q15475 whole entry, looked up): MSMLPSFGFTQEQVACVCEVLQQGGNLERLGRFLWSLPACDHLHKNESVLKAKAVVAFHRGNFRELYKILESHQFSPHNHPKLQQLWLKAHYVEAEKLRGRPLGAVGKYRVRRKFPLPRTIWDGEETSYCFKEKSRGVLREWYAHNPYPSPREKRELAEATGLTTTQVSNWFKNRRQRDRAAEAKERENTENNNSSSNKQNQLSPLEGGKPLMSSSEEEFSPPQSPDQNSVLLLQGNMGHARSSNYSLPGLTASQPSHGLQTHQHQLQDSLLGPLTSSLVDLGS
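AlphaScreen with GST-Six1 and His-Eya2 (5X mix: 250 nM and 500 nM), glutathione donor and nickel acceptor beads; buffer 50 mM Tris pH 8.0, 300 mM NaCl, 1 mM TCEP; 1 h at 37 C in the dark.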
CtBP-E1A blk: qHTS Assay for Inhibitors of the CtBP/E1A Interaction. AlphaScreen GST-E1A/His-CtBP binding, 1536-well; hits give low values. activity change, % (concentration not given with the values). CtBP / adenovirus E1A interaction (AlphaScreen). AID 651724, 2012. 340,000 compounds, 0.49% hits; in the data active means activity change below about -65%; inconclusive means mostly about -30% to -63%
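GST-E1A and His-tagged CtBP (125 nM each as 5X stock) were preincubated with pin-transferred compound for 2 h at 37 °C in the dark, then glutathione donor and nickel acceptor beads were added for 1 h before AlphaScreen reading.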
* = called active by the depositor; ? = inconclusive; / = not tested or not shown; [ ] = dose if it differs, or a comment. Unless noted, the call rests on the fitted dose curve; in most records, active means well fitted curve in the direction sought with a large enough effect; inconclusive means small, poorly fitted or top-dose-only effect, or another doubt; inactive means no such curve, though single readings can be large; an effect the other way counts as inactive or inconclusive. On the % scale 0 is the no-effect control and ±100 the full control effect.

SMILES | DT40 TDP1 no CPT | TDP1 cell CPT | TDP1 block | IL-1B inflam inh | Six1-Eya2 inh | CtBP-E1A blk
COc1ccc(OC)c(S(=O)(=O)Nc2cnc3ccccc3c2)c1 | 23µM* | ? | 2% | 63 | -1 | 0
Cc1cccc(N(C(=O)CCC(=O)Nc2cc(C)on2)C(C(=O)NC2CCCC2)c2ccc(C)o2)c1 (stereo not given) | -18% | ? | 5% | -1 | -3 | -5
c1cc2c(c(CC3CO3)c1CC1CO1)OCCOCCOCCOCCO2 (stereo not given) | 2.3µM* | 2.1µM* | / | 6 | 3 | -1
CC(NCc1cccs1)c1ccccc1 (stereo not given) | 25% | 0% | 0% | 8 | 11 | 16
Nc1ncnc(N)c1N=Nc1ccccc1 | 3.3µM* | 23µM* | 0% | -60* | -5 | -22
Clc1ccc(OCc2nnc3n2CCCCC3)c(Cl)c1 | -26% | -20% | / | -9 | 3 | /
Cc1ccccc1-c1cc(NCc2ccccc2)ncn1 | 21µM* | 15µM* | / | / | / | /
CC(C)=C1CCC(C)CC1=NNC(N)=S (stereo not given) | 21µM* | ? | / | ? | 3 | 5
O=C1OC(CN(Cc2ccccc2)Cc2ccccc2)CN1N=Cc1ccc([N+](=O)[O-])o1 (stereo not given) | 9.2µM* | 16µM* | / | -1 | -7 | -16
COc1ccc(-c2coc3c(C(=O)NCCN4CCOCC4)cccc23)c(C)c1 | ? | ? | / | -20 | -15 | -8
COC(=O)C1=C(C)NC(=O)CC1c1cccc(Cl)c1Cl (stereo not given) | ? | ? | 0% | 35 | -2 | 4
CC(=O)N1N=C(c2ccc3ccccc3c2)OC12CCCC2 | ? | 21µM* | 0% | 4 | -3 | -5
CCCn1cc(S(=O)(=O)CC(=O)NC2CCCCC2)c2ccccc21 | -21% | -22% | 3% | 5 | 1 | 7
COC(=O)[C@@]1(Cc2ccccc2)[C@H]2c3cc(C(=O)N4CCCC4)n(Cc4ccc(S(C)(=O)=O)cc4)c3C[C@H]2CN1C(=O)c1ccccc1 | / | / | 15% | / | / | /
Cc1cccc(CC2C(=O)Nc3ccccc32)c1 (stereo not given) | 21µM* | ? | -2% | / | / | /
CCc1cccc(NC(=O)CCc2c(C)nc3c(c2C)c(=O)n(C)c(=O)n3C)c1 | ? | 23µM* | 6% | / | / | /
O=C(c1ccccc1)N(Cc1nc2ccccc2c(=O)[nH]1)C1CCCC1 | -30% | 8% | 1% | 15 | 0 | 2
Cc1ccc(C(=O)C(OC(=O)CNC(=O)COc2ccccc2C)c2ccccc2)cc1 (stereo not given) | -12% | 0% | 2% | / | / | /
CC(C(=O)Nc1ccccc1C(F)(F)F)n1nc(-c2ccccc2)c2c(c1=O)CCCC2 (stereo not given) | 16µM* | ? | 0% | / | / | /
O=C(Cc1c(O)c2ccccc2[nH]c1=O)N(Cc1ccccc1)Cc1ccccc1 | 0% | -15% | 2% | 65 | 25 | 42
COc1ccc(-n2c(=O)c3c4c(sc3n(Cc3ccccc3)c2=O)CCC4)c(OC)c1 | 23µM* | ? | 6% | / | / | /
CN(C)c1ccc(C2CNC(c3ccc(Cl)c([N+](=O)[O-])c3)c3[nH]c4ccccc4c32)cc1 (stereo not given) | 18µM* | 23µM* | / | -25 | -11 | /
CCN(c1ccc(C)cc1C)S(=O)(=O)c1nnc(NC(=O)c2ccccc2OC)s1 | 16µM* | ? | 0% | / | / | /
Cc1cccn2c(=O)c(C(=O)NCc3ccc(F)cc3)c(O)nc12 | ? | ? | 0% | / | / | /
Cc1cc(C)n(-c2ccccc2[N+](=O)[O-])n1 | ? | 4% | 1% | -5 | 6 | 0
SMILES | DT40 TDP1 no CPT | TDP1 cell CPT | TDP1 block | IL-1B inflam inh | Six1-Eya2 inh | CtBP-E1A blk
CC1=C(C(=O)N(C(C)C)C(C)C)CC(CC(=O)NCCCCc2ccccc2)C(=O)N1Cc1ccc(C(C)(C)C)cc1 (stereo not given) | 21µM* | 23µM* | / | 0 | 2 | -26
Cc1nc(Cl)cc(N/N=C/c2ccc(O)cc2)n1 | ? | 3% | 5% | 5 | -3 | /
COCCNC(=O)c1cc(-c2cccnc2)nc2ccc(Br)cc12 | ? | ? | 4% | ? | 3 | 5
Cc1csc(NC(=O)c2ccc(Br)s2)n1 | ? | ? | 9% | -17 | -9 | -3
Cc1ccc(CN(Cc2ccco2)C(=O)COc2ccc(Cl)cc2Cl)cc1 | 18µM* | ? | 2% | / | / | /
CCN(CC)S(=O)(=O)c1ccc2c(c1)nc(SCC(=O)N1CCCCCC1)n2-c1ccc(OC)cc1 | 23µM* | 15µM* | 2% | ? | -8 | -14
NC(=O)c1ncn([C@@H]2O[C@H](CNCc3ccc(OCC(=O)Nc4nccs4)cc3)[C@@H](O)[C@H]2O)n1 | -5% | -10% | / | 13 | 2 | -1
CCOc1ccc(NC(=O)/C(C#N)=C\c2ccc(-c3ccc(Cl)cc3)o2)cc1 | 10µM* | ? | 0%[12.3 µM] | / | / | /
COc1cccc(C(C(=O)NC(C)(C)C)N(Cc2ccc(C)cc2)C(=O)CCC(=O)Nc2cc(C)on2)c1OC (stereo not given) | ? | ? | 9% | -11 | 0 | 0
COc1ccc(/C=C(\C#N)c2nc3ccccc3c(=O)[nH]2)cc1OC | 18µM* | ? | 3%[12.3 µM] | / | / | /
Cc1ccc(C(=O)OCC(=O)Nc2ccccc2)cc1S(=O)(=O)N1CCCCC1 | -8% | -9% | / | -4 | 0 | -2
Cc1cc(Cl)ccc1OCC(=O)NCCCn1ccnc1 | -21% | -23% | 6% | 18 | 2 | 8
Cc1cc(OC(=O)c2cccc(C(F)(F)F)c2)c([N+](=O)[O-])c(=O)[nH]1 | 0% | 0% | / | -4 | 2 | 0
CCCC(=O)N1CCN(c2ccc(NC(=O)c3ccco3)cc2)CC1 | 4% | -4% | 0% | 24 | 10 | -7
C/C(=N\NC1=NCCN1)c1ccc(Cl)cc1 | -37% | 1% | 7% | -28 | 8 | -2
CC(NC(=O)COc1cccnc1[N+](=O)[O-])c1ccc(F)cc1 (stereo not given) | -14% | -3% | 2% | 13 | 0 | 1
NC1=NN=C(N2N=C(c3ccccc3)CC2(O)C(F)(F)F)n2ncnc2C1 (stereo not given) | 4% | ? | 2% | -3 | ? | -70*

High-throughput results from PubChem BioAssay.
